Data on one sequence can be found in article PMC7862700, “An all-to-all approach to the identification of sequence-specific readers for epigenetic DNA modifications on cytosine”.

Common to all, as to assay: DAPPL (digital affinity profiling via proximity ligation, sequencing); 10 mM Tris-HCl pH 7.5, 50 mM NaCl, 1 mM DTT, 4% glycerol, room temperature, 30 min; GST-TFs on glutathione beads, 16-mer random dsDNA library, 0.1% formaldehyde crosslink after washing; high values mean tight binding
What all share (conditions): protein: recombinant; tags: N-terminal GST; dsDNA, one strand shown

For one test, the target named is T1, FLI1 (Homo sapiens, UniProt Q01543 1-452).
T1 sequence: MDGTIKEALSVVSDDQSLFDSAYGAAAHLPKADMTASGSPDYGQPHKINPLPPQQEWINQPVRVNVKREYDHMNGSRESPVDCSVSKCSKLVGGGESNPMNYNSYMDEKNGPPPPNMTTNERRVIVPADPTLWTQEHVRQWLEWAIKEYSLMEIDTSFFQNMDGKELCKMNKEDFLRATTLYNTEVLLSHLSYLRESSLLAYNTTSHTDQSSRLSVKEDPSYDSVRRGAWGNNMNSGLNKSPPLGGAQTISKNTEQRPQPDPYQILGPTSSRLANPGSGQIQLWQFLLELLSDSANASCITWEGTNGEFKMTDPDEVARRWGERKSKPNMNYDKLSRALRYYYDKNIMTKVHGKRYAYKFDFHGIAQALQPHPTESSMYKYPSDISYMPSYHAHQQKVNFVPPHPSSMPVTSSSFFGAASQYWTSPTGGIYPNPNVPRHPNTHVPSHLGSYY
In short, it runs like this:
(§1)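 GST fusions of human transcription factors were expressed in yeast and captured with glutathione beads. Once given DNA barcodes and pooled alongside a tag-only sample, they were incubated for 30 min at room temperature with 200 nmole of a random double-stranded 16-mer DNA library in Tris/NaCl/DTT/glycerol buffer, then washed, crosslinked (0.1% formaldehyde), proximity-ligated, PCR-amplified and sequenced on an Illumina NextSeq500. The binding signal of each hexamer is its read frequency for a factor divided by its frequency for the tag-only sample.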

Another test deals with T2, ELK1 (Homo sapiens, UniProt P19419 1-428).
T2 sequence: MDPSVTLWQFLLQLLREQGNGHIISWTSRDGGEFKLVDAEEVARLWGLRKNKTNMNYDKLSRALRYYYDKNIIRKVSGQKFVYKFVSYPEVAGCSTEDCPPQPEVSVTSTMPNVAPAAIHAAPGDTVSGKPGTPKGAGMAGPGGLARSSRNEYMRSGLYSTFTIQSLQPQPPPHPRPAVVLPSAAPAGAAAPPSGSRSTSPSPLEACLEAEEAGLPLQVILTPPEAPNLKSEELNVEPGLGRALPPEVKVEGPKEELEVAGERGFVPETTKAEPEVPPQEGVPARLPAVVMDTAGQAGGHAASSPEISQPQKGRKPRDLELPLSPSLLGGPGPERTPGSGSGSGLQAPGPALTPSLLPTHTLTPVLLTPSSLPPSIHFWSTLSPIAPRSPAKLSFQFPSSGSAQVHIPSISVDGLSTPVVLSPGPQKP
The procedure, abridged: as §1

In a further test the target is T3, GABPA (Homo sapiens, UniProt Q06546 1-454).
T3 sequence: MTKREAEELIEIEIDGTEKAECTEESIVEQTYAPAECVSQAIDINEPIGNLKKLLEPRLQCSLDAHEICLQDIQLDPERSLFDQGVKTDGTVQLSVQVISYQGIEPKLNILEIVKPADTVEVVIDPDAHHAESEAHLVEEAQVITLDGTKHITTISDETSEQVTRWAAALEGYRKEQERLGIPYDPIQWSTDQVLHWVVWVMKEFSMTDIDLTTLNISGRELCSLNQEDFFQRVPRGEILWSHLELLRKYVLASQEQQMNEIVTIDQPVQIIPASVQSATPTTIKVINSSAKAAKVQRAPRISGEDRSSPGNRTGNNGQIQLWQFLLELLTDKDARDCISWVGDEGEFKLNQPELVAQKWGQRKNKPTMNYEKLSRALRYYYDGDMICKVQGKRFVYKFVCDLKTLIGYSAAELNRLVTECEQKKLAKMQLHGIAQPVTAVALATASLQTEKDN
The procedure, abridged:
as §1

In another test the target is T4, ERG (Homo sapiens, UniProt P11308 1-479).
T4 sequence: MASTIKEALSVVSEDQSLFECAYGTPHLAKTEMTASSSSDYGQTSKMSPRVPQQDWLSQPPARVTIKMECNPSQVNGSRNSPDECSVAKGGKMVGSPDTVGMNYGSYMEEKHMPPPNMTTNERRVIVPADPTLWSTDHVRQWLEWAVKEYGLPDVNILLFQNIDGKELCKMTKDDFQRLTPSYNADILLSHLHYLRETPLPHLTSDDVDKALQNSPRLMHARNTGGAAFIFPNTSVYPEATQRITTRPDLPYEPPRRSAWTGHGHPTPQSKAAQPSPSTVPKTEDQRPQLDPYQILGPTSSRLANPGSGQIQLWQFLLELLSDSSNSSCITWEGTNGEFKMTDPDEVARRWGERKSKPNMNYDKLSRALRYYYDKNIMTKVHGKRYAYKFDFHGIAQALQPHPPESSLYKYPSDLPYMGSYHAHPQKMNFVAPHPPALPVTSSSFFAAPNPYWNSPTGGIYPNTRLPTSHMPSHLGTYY
The procedure, abridged: as §1

Another test concerns the target ELF1 (Homo sapiens, UniProt P32519 1-619). In short, it runs like this:
as §1

The target in the next test is T5, EHF (Homo sapiens, UniProt Q9NZC4 1-300).
T5 sequence: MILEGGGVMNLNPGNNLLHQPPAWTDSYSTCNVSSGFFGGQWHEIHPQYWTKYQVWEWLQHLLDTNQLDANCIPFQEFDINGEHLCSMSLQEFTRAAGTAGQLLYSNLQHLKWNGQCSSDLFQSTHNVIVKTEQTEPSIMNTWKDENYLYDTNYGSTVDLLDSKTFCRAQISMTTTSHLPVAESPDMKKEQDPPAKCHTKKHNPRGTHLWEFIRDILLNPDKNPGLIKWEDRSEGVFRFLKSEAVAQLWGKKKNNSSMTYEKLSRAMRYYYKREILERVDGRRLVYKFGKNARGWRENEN
In short, it runs like this:
as §1

A further test addresses SPI1 (Homo sapiens, UniProt P17947 1-270). In short, it runs like this: as §1
The next test deals with SPIB (Homo sapiens, UniProt Q01892 1-262). The procedure, abridged: as §1
Sequence of SPIB (Q01892 whole entry): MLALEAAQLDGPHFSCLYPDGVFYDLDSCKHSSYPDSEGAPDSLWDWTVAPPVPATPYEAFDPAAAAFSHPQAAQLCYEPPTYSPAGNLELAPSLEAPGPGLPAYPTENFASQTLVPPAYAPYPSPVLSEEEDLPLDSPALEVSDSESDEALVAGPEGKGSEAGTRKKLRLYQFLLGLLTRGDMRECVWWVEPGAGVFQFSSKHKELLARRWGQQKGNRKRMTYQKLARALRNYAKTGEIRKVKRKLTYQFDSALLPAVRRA
In a further test the target is T6, ELK3 (Homo sapiens, UniProt P41970 1-407).
T6 sequence: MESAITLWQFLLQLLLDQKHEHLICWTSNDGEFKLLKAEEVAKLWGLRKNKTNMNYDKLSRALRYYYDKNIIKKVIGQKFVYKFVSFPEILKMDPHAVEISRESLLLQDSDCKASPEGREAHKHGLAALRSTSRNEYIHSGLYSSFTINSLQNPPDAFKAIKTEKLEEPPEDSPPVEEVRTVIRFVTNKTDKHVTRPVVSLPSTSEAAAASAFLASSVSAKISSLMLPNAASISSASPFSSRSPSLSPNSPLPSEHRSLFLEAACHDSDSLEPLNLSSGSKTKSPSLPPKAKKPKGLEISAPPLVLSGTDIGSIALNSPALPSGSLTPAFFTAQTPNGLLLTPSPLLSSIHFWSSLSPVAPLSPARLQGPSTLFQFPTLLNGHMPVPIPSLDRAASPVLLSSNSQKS
In short, it runs like this: as §1

In a further test the target is T7, FEV (Homo sapiens, UniProt Q99581 1-238).
T7 sequence: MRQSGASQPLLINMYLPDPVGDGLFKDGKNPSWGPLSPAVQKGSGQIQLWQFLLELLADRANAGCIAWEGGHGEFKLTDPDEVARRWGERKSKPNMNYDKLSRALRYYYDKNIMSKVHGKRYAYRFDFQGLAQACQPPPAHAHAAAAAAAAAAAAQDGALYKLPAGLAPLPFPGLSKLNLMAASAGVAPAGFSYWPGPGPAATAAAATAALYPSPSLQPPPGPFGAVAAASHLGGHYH
In short, it runs like this: as §1

In a further test the target is ETV5 (Homo sapiens, UniProt P41161 1-510). The procedure, abridged:
as §1

For a further test, the target named is T8, SPIC (Homo sapiens, UniProt Q8N5J4 1-248).
T8 sequence: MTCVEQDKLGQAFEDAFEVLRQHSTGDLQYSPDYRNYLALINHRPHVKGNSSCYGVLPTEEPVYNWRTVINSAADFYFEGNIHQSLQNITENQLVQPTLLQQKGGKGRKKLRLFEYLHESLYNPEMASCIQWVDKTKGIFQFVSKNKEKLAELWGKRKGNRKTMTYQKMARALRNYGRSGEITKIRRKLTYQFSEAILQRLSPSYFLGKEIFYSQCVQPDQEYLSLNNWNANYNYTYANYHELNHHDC
The procedure, abridged:
as §1

The next test deals with ELF4 (Homo sapiens, UniProt Q99607 1-663). In short, it runs like this: as §1
Sequence of ELF4 (Q99607 whole entry): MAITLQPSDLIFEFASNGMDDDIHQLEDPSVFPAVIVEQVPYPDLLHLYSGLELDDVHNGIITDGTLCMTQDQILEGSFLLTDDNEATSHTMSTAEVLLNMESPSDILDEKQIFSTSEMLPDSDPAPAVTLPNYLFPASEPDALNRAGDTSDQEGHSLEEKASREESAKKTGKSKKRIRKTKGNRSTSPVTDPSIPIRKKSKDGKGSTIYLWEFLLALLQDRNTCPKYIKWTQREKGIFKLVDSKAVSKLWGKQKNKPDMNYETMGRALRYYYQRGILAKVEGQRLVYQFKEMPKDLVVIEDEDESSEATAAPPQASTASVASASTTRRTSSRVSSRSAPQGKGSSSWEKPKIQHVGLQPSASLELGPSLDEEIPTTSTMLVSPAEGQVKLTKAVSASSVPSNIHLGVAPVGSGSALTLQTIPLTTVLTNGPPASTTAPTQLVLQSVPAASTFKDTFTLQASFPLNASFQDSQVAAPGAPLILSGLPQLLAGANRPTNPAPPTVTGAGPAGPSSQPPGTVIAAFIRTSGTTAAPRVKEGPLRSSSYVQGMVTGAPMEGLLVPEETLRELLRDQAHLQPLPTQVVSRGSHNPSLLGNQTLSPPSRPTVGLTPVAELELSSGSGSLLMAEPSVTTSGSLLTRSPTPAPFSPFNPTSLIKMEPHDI
For a further test, the target named is T9, ELK4 (Homo sapiens, UniProt P28324-2 1-405).
T9 sequence: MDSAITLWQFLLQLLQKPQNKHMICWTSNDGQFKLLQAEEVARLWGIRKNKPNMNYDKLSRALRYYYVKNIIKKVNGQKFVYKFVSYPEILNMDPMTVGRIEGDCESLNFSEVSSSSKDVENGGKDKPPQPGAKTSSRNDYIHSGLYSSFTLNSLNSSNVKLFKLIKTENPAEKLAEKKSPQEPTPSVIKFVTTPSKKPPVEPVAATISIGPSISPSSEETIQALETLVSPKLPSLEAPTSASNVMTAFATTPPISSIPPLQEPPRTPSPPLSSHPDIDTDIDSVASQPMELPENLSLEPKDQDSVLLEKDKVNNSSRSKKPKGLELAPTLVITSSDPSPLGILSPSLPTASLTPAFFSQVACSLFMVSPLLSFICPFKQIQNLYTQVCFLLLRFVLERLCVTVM
The procedure, abridged: as §1

The target of a further test is T10, ETV2 (Homo sapiens, UniProt O00321 1-342).
T10 sequence: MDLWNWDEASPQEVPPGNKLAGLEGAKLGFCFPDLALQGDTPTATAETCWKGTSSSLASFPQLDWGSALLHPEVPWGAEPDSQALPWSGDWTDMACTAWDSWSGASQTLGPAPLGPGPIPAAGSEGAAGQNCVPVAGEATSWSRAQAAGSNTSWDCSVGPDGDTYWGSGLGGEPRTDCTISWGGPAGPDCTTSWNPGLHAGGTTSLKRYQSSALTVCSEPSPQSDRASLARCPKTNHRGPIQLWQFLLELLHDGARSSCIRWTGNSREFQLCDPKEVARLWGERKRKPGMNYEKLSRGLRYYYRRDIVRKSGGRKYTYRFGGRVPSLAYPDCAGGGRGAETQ
In short, it runs like this:
as §1

The target in a further test is T11, ELF3 (Homo sapiens, UniProt P78545 1-371).
T11 sequence: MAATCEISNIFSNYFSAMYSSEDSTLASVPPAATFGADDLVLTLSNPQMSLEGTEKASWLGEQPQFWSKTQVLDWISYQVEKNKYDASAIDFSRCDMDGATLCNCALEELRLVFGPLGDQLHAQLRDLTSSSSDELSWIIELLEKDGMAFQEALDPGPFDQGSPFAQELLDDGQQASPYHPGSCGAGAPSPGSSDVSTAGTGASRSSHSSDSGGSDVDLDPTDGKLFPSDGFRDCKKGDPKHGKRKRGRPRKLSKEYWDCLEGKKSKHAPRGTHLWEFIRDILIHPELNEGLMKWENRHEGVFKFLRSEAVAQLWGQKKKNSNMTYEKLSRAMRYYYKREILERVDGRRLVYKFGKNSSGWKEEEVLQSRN
The procedure, abridged:
as §1

In another test the target is ETV1 (Homo sapiens, UniProt P50549 1-477). The procedure, abridged:
as §1

Sequence of ETV1 (P50549 whole entry): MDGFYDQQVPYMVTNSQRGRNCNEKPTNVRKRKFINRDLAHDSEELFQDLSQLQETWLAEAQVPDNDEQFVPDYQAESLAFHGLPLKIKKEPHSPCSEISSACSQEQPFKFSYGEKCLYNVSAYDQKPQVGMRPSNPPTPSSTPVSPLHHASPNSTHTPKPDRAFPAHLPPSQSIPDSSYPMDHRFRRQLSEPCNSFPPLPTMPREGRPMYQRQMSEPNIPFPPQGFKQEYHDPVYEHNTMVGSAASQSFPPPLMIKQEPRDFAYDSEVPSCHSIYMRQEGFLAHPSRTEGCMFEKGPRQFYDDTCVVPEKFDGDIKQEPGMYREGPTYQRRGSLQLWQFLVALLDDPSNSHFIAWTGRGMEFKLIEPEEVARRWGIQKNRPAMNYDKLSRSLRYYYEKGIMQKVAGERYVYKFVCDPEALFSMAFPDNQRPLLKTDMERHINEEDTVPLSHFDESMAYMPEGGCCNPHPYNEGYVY
Sequence of ELF1 (P32519 whole entry): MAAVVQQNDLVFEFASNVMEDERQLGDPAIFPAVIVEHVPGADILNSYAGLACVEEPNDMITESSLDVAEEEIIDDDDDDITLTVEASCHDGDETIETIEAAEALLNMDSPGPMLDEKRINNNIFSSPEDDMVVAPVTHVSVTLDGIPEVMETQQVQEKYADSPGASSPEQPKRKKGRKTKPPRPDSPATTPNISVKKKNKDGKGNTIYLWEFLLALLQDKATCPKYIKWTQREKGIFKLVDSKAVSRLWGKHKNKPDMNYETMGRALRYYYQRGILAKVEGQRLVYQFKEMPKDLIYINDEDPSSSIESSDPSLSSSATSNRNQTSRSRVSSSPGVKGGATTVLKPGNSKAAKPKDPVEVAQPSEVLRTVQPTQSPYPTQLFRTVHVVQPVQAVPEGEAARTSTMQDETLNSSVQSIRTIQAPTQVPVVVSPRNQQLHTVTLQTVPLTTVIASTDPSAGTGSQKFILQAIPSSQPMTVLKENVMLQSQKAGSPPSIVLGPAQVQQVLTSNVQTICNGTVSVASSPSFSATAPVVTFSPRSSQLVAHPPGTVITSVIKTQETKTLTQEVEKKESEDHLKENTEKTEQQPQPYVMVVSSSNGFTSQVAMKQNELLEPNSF
Sequence of ETV5 (P41161 whole entry): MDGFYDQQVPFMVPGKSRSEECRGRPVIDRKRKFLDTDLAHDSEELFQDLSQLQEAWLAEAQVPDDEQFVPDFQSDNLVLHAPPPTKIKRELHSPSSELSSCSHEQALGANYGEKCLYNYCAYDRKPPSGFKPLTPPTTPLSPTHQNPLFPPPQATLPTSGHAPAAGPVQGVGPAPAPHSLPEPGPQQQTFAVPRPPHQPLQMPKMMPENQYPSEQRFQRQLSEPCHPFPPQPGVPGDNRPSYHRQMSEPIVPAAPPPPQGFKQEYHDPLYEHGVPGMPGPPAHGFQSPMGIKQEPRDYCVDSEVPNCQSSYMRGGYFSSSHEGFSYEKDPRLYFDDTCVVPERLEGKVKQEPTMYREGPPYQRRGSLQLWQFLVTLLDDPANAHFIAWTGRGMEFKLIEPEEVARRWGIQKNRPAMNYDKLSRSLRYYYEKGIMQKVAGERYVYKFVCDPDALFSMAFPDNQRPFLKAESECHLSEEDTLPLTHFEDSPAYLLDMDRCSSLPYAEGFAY

Regarding ACATCA, the binding signal is 1.11 fold enrichment (6-mer frequency, TF over GST control) with FLI1; 1.12 fold enrichment (6-mer frequency, TF over GST control) with ELK1; 1.09 fold enrichment (6-mer frequency, TF over GST control) in the test with GABPA; 1.14 fold enrichment (6-mer frequency, TF over GST control) with ERG; 1.16 fold enrichment (6-mer frequency, TF over GST control) with ELF1; 1.23 fold enrichment (6-mer frequency, TF over GST control) with EHF. Moreover, the binding signal is 1.13 fold enrichment (6-mer frequency, TF over GST control) in the test with SPI1; 1.07 fold enrichment (6-mer frequency, TF over GST control) with SPIB; 1.11 fold enrichment (6-mer frequency, TF over GST control) with ELK3; 1.17 fold enrichment (6-mer frequency, TF over GST control) with FEV; 1.17 fold enrichment (6-mer frequency, TF over GST control) in the test with ETV5; 1.13 fold enrichment (6-mer frequency, TF over GST control) in the test with SPIC. Moreover, the binding signal in the test with ELF4 was 1.19 fold enrichment (6-mer frequency, TF over GST control); with ELK4 it was 1.14 fold enrichment (6-mer frequency, TF over GST control); with ETV2, 1.22 fold enrichment (6-mer frequency, TF over GST control); with ELF3, 1.15 fold enrichment (6-mer frequency, TF over GST control); with ETV1, 1.15 fold enrichment (6-mer frequency, TF over GST control).
